Assay results as given in PubChem BioAssay (NCI).
The panel holds about 83,000 compounds, 20% with a hit somewhere; the sample as a whole holds those more often.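 Interpretation: 100, growth as untreated; towards 0, rising growth inhibition; 0, no net growth; 0 to -100, cell death. Compounds scoring below 10 were considered active.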 The source made the active and inactive calls.

Legend:
Assay in all cases: NCI-60 one-dose screen, 48 h (100 = growth as untreated, 0 = no growth, -100 = all killed)
Settings in all cases: 10 µM unless noted
[1] = system: SN12C renal
[2] = system: UO-31 renal
[3] = system: TK-10 renal
[4] = system: ACHN renal
[5] = system: CAKI-1 renal
[6] = system: A498 renal
[7] = system: CCRF-CEM leukemia
[8] = system: MOLT-4 leukemia

Measured: growth

O=C(Nc1ccc2[nH]c3ccccc3c2c1)c1ccccc1Cl
inactive: [1] 61.3% | [2] 65.7% | [3] 49.7% | [4] 70% | [5] 27.2% | [6] 44.7% | [7] 40.1% | [8] 33.4%

COc1cc(C(=O)/C=C/c2cn(-c3ccccc3)nc2-c2cccc(Nc3ccnc4cc(Cl)ccc34)c2)cc(OC)c1OC
inactive: [1] 90.9% | [2] 86.4% | [3] 133% | [4] 108% | [5] 103% | [6] 99.6% | [7] 21% | [8] 63.3%

NS(=O)(=O)c1ccc(N2N=C(c3ccc(Br)cc3)CC2c2cn(-c3ccccc3)nc2-c2ccc(Cl)cc2)cc1 (centres undefined)
inactive: [1] 78.6% | [2] 58.3% | [3] 112% | [4] 86.5% | [5] 89% | [6] 113% | [7] 70.8% | [8] 74.8%

NS(=O)(=O)c1ccc(N2N=C(c3cccs3)CC2c2ccccc2O)cc1 (centres undefined)
active: [6] -13.2% | [7] 4.36% | [8] 8.13%
inactive: [1] 16.5% | [2] 34.9% | [3] 23.5% | [4] 15.9% | [5] 24.2%

Cc1cc(C)c(C#N)c(SCC(=O)c2sc3c(C#N)c(C)cc(C)[n+]3c2[O-])n1
inactive: [1] 31.4% | [2] 45.5% | [3] 35.3% | [4] 31%
active: [5] -6.91% | [6] -6.21% | [7] 9.64% | [8] 2.71%

COc1ccc(/C=c2\c(=O)n(-c3ccccc3)c3nn4c(n23)=NNC42CCCCC2)cc1
inactive: [1] 98.5% | [2] 63.2% | [3] 159% | [4] 90.5% | [5] 85.6% | [6] 93.4% | [7] 101% | [8] 98.8%

COc1ccc(C2=NN(C=O)C(c3ccc(OS(=O)(=O)c4ccc(C)cc4)c(OC)c3)C2)cc1 (centres undefined)
inactive: [1] 76.9% | [2] 53.9% | [3] 73.2% | [4] 69.1% | [5] 52.7% | [6] 39.6% | [7] 37.9% | [8] 40.7%

COc1ccc(OC)c(Nc2nc(-c3c(C)nc4sccn34)cs2)c1
active: [8] 9.57%
inactive: [1] 90.1% | [2] 77.8% | [3] 98% | [4] 79.5% | [5] 73.7% | [6] 30.7% | [7] 38.1%

COc1cc2cc(C(=O)Nc3ccccc3)c(N)nc2cc1OC
inactive: [1] 49.1% | [6] 52.4%
active: [2] 5.81% | [3] -48% | [4] -0.0696% | [5] -13.8% | [7] -21.7% | [8] -44.6%

Oc1ccc(Nc2ncnc3c2sc2ncccc23)cc1
active: [2] -9.84% | [4] 9.05% | [6] 8.96%
inactive: [1] 17.1% | [3] 59.7% | [5] 13.1% | [7] 16% | [8] 12.2%

COc1ccc(-c2n[nH]nc2-c2cc(OC)c3c(c2)OCO3)cc1
inactive: [1] 23% | [2] 20.1% | [3] 47.7% | [4] 29.6%
active: [5] -2.7% | [6] -9.3% | [7] -4.86% | [8] -15.3%

COc1ccc(C2CC(c3cccc(Nc4ccnc5cc(Cl)ccc45)c3)=NN2c2ccccc2)cc1 (centres undefined)
inactive: [1] 81.3% | [2] 77.4% | [3] 111% | [4] 58.8% | [5] 19.9% | [6] 55.7% | [7] 57.9% | [8] 64.3%

Clc1ccc(-c2nc(Br)cn3ccnc23)cc1
inactive: [1] 86.5% | [2] 40.3% | [3] 85.7% | [4] 83.4% | [5] 73% | [6] 76.6% | [7] 92.8% | [8] 78.9%

COc1ccc(C(=O)c2c(N)nc3n2CCCC3)cc1OC
inactive: [1] 109% | [2] 84.3% | [3] 92.8% | [4] 107% | [5] 93.9% | [6] 98.6% | [7] 99.8% | [8] 84.1%

CC(C)CC(NC(=O)OCC1c2ccccc2-c2ccccc21)C(=O)O (centres undefined)
inactive: [1] 104% | [2] 94.2% | [3] 109% | [4] 112% | [5] 86.6% | [6] 95% | [7] 98.7% | [8] 96.2%

COc1cc(C2CC(c3ccc(Nc4ccnc5cc(Cl)ccc45)cc3)=NN2c2ccccc2)cc(OC)c1OC (centres undefined)
inactive: [1] 76.3% | [2] 57.8% | [3] 89.8% | [4] 77.1% | [5] 48.2% | [6] 61% | [7] 47.5% | [8] 62.3%

COc1ccc(C(=O)/C=C/c2cn(-c3ccccc3)nc2-c2cccc(Nc3ccnc4cc(Cl)ccc34)c2)cc1
inactive: [1] 89.8% | [2] 86.6% | [3] 120% | [4] 103% | [5] 94.3% | [6] 94.8% | [7] 48.3% | [8] 104%

COC1=CC(c2ccc[nH]2)=N/C1=C\c1[nH]c(C)c(C(=O)CCCCCCCCC(=O)O[C@H]2CC[C@H]3C4CCc5cc(O)ccc5C4CC[C@]23C)c1C (some centres undefined)
inactive: [1] 39.6% | [3] 34.1% | [4] 24.3% | [5] 40.5% | [8] 19.5%
active: [2] -13.3% | [6] -0.91%

Cc1cc(C)c2c(n1)sc1c(Nc3ccc(Cl)cc3Cl)ncnc12
inactive: [1] 13.5% | [3] 56.7% | [4] 11.7% | [5] 12.9% | [6] 15.6% | [7] 16.1% | [8] 11.6%
active: [2] -8.56%

O=C(Nc1ccc(Oc2ccc(Nc3nc4ccccc4s3)cc2)cc1)Nc1ccc(Cl)c(C(F)(F)F)c1
inactive: [2] 14.1% | [3] 12.6% | [5] 12.4%
active: [1] 1.99% | [4] 3.09% | [6] -18.3% | [7] 5.88% | [8] 5.65%

CCc1ccc2c(c1)N(CCO)C1=C(C(=O)OC1)C2c1cccc(Cl)c1 (centres undefined)
inactive: [1] 38.7% | [2] 34.9% | [3] 49.9% | [4] 42% | [5] 27.6% | [7] 10.5% | [8] 17.6%
active: [6] -1.08%

COc1cc(C2C=C(C)N=C3SC=NN32)cc(OC)c1OC (centres undefined)
inactive: [1] 100% | [2] 99.5% | [3] 109% | [4] 102% | [5] 99% | [6] 90.9% | [7] 90.7% | [8] 97.2%

Cc1ccc(S(=O)(=O)NC(CCC(=O)Nc2ccc(Cl)cc2)C(=O)Nc2ccc(Cl)cc2)cc1 (centres undefined)
inactive: [1] 39.8% | [2] 38.2% | [3] 25.7% | [4] 30% | [5] 41.9% | [8] 10.7%
active: [6] -0.58%

COc1ccc(-c2nsc3c2NC(=O)CC3c2cccc(F)c2)cc1 (centres undefined)
inactive: [1] 55.7% | [2] 70.5% | [3] 51.6% | [4] 66.2% | [5] 38.5% | [6] 28.7% | [7] 49.5% | [8] 41.6%

COc1cccc(Cn2c(-c3nonc3NC(C)=O)nc3ccccc32)c1
inactive: [1] 48.4% | [2] 36% | [3] 26.6% | [4] 42.8% | [5] 24% | [8] 38.7%
active: [6] -0.794%

Cc1nc2ccc(Nc3nc(Cl)nc(N4CCOCC4)n3)cc2n1Cc1ccccc1
inactive: [1] 78.2% | [2] 73.8% | [3] 44.7% | [4] 79.4% | [5] 104% | [6] 91.7% | [8] 25.8%
